Screens: PubChem, National Center for Advancing Translational Sciences (NCATS)
Many of the other results were omitted from the sample, so hits are more common in it than they were.
Sm TGR block = blocks Schistosoma mansoni thioredoxin glutathione reductase | Q962Y6 | purified TGR, DTNB reduction, TNB absorbance 405 nm | Potency, µM (doses to about 114 µM), usual class: inhibitors | 3% of 360,000 active; also: nearly all actives have a fitted effect of over 60% in size
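First, TGR (20 nM dispensed) and NADPH were mixed with compound. Second, a 15 min room-temperature incubation followed. Third, further NADPH and then DTNB were added to start the reaction. Finally, TNB absorbance was monitored kinetically.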
Shiga inhibitor = blocks Shiga toxin action in Vero cells | 9.2% of 290,000 active | Vero cells, Shiga toxin protein synthesis inhibition reporter | inhibition, % at 38.7 µM; in the data active = inhibition mostly above about 28%, no sharp cut-off; inactive = mostly below about 43%
LmPK inh = inhibitors of Leishmania mexicana pyruvate kinase | purified LmPK, Kinase-Glo ATP luminescence, 1 h | Potency, µM (top dose mostly 57.5 µM), most hits filed as inhibitors | 0.37% of 290,000 active | AID 1721
Target sequence (Q27686 whole entry, looked up): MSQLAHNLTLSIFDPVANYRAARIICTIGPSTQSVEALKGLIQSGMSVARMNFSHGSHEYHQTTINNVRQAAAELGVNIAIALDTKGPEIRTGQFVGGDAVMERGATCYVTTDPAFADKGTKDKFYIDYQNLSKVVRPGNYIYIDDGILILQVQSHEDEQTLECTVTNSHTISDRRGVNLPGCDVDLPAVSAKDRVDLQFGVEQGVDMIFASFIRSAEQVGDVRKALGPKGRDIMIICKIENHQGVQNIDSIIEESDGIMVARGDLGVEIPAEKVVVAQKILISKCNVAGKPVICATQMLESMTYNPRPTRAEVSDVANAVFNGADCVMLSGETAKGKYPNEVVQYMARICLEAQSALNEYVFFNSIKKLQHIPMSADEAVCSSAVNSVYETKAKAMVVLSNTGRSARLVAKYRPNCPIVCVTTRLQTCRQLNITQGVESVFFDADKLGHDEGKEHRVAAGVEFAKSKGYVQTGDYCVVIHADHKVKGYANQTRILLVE
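Screened at intermediate enzyme activity to detect both inhibitors and activators: LmPK at 0.1 nM, with a 0.5 nM enzyme column as activation reference. PEP 0.5 mM, ADP 0.1 mM; ATP detected by luminescence after 1 h.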
Giardia FBPA inh = blocks Giardia fructose-bisphosphate aldolase activity | A8B2U2 | purified Giardia FBPA | Potency, µM (doses to about 59.6 µM), actives largely listed as inhibitors | 0.71% of 290,000 active; also: nearly all actives have a fitted effect of over 55% in size
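40 nM FBPA preincubated 10 min at RT with compound (up to 57.5 uM final), then substrate plus GAPDH/TPI/NAD/arsenate coupling and diaphorase/resazurin added. Fluorescence read after 20 min at RT, 525/598 nm.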
CHX counter = counter-screen for Shiga toxin inhibitors: cycloheximide protein synthesis inhibition. AID 2314. cell reporter, cycloheximide protein synthesis inhibition counterscreen. max response, %. 12% of 300,000 active; in the data active = max response mostly above about 13%, no sharp cut-off; inactive = mostly below about 14%; also: read at 38.3 µM for the half of the compounds with a filed dose
Tb PYK inh = T. brucei pyruvate kinase inhibition | Q57TT1 | TbPYK enzyme, Kinase-Glo Plus ATP luminescence, 45 min | Potency, µM (series often up to 76.8 µM), actives largely listed as inhibitors | 0.12% of 410,000 active | AID 624173; also: nearly all actives have a fitted effect of over 50% in size
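Glycolytic pyruvate kinase of T. brucei was incubated with substrate, test compound and 130 uM ADP for 45 minutes at room temperature. Luminescent Kinase-Glo Plus signal was measured after 10 minutes.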
Of the large screens only hits and unclear results are named; the others gave an inactive call. Unless noted, calls follow the shape of the dose curve; as a rule, active = well fitted curve in the direction sought with a large enough effect; inconclusive = small, poorly fitted or top-dose-only effect, or another doubt; inactive = no such curve, though single readings can be large; an effect the other way counts as inactive or inconclusive.

Cc1ccc(/C(O)=C2/C(=O)C(=O)N(Cc3cccnc3)C2c2ccccn2)cc1 (stereo not drawn)	none
C=CC[n+]1c(C)csc1Nc1ccc(C)cc1	CHX counter 24
C=CCNC(=O)c1ccc(NC(=O)C2=CSCCO2)cc1	CHX counter 23
CCC(NC(=O)Nc1cccc(C)c1)c1c(-n2cccc2)sc2c1CCN(C)C2 (stereo not drawn)	none (no result: Shiga inhibitor, LmPK inh, Giardia FBPA inh, CHX counter)
CCC(C)N1C(=O)S/C(=C/c2ccc3c(c2)n(C)c(=O)n3C)C1=O (stereo not drawn)	CHX counter 30
COc1ccc2[nH]cc(C(=O)CN3CCCC(C)C3)c2c1 (stereo not drawn)	none
CC(C)/C=C(/C(=O)c1ccc(Cl)cc1Cl)n1cncn1	Sm TGR block 35.5µM
Cc1ccc(C(=O)c2cc(Br)ccc2N)cc1	Shiga inhibitor 44.6, CHX counter 22.2
Cn1c(=NC(=O)c2ccc(S(=O)(=O)N3CCCC3)cc2)sc2cc(F)ccc21	none (no result: Shiga inhibitor, LmPK inh, Giardia FBPA inh, CHX counter)
CCOC(=O)C1CCCN(C(=O)CCC(=O)Nc2ccc3nc(N4CCOCC4)cc(C)c3c2)C1 (stereo not drawn)	CHX counter 24
O=C(CSc1nc2ccccc2[nH]1)N/N=C/c1ccco1	Shiga inhibitor 62, CHX counter 24
CC(C)C(=O)Nc1ccc(NC(=O)c2ccc3c(c2)OCO3)cc1	none
CC(C)C(NC(=O)c1ccc(C(C)(C)C)cc1)C(=O)NCc1ccccn1 (stereo not drawn)	none (no result: Shiga inhibitor, LmPK inh, Giardia FBPA inh, CHX counter)
COc1ccc(C2=NNC(=O)CC2)cc1	none
COc1ccc2oc(C(=O)NC(C)(C)C)c(C)c2c1	Shiga inhibitor 95.8, CHX counter 49.3
CCCCCCCC/C=C\CCCCCCCC(=O)N[C@H](CO)Cc1ccc(O)cc1	none (no result: Sm TGR block, LmPK inh, Tb PYK inh)
Cn1cnnc1SCC(=O)c1cc2ccccc2oc1=O	Sm TGR block 8.91µM, Giardia FBPA inh inconclusive, Tb PYK inh inconclusive
C/C(=C\c1ccccc1)C(=O)N1CCN(Cc2ccc3c(c2)OCO3)CC1	none
Cc1cc(N2CCCCC2)nc2ccc(NC(=O)CCC(=O)NCCC(C)C)cc12	Shiga inhibitor 49, CHX counter 35
CS(=O)(=O)N1CCC2(CC1)CN(c1ncccn1)C2	none (no result: Sm TGR block, Shiga inhibitor, LmPK inh, CHX counter)
O=c1c2ccccc2c(=O)n2n1Cc1ccccc1C2	CHX counter 14
COc1cc(C2N(c3ccccc3)CCN2c2ccccc2)cc(OC)c1OC	Giardia FBPA inh inconclusive, CHX counter 13
Cc1c(C(=O)Nc2c(F)cccc2F)sc2ncn(Cc3ccccc3F)c(=O)c12	none (no result: Shiga inhibitor, LmPK inh, Giardia FBPA inh, CHX counter)
Cc1ccc([C@H]2N[C@]3(CCCN(Cc4ccc(F)cc4)C3=O)[C@H]3C(=O)N(Cc4ccccc4)C(=O)[C@@H]23)cc1	none (no result: Sm TGR block, Shiga inhibitor, LmPK inh, Giardia FBPA inh, CHX counter)
O=C(c1ccc(C(=O)N2CCOCC2)s1)N1CCOCC1	none
CCc1oc2ccccc2c1C(=O)c1cc(I)c(O)c(I)c1	none (no result: Sm TGR block, Shiga inhibitor, LmPK inh, Giardia FBPA inh, CHX counter)
Cc1cc(C)cc(NC(=O)CSc2nc(-c3cccc(Cl)c3)nc3c2Cc2c(CO)cnc(C)c2O3)c1	Sm TGR block 35µM (no result: Shiga inhibitor, LmPK inh, Giardia FBPA inh, CHX counter)
CC(C)(C)c1cnnn1-c1ccc(NC(=O)c2ccc3c(c2)OCO3)cc1	Shiga inhibitor 28, CHX counter 13
Cc1ccc(OCC(=O)c2cc(C)n(-c3ccccc3)c2C)c([N+](=O)[O-])n1	Shiga inhibitor 64.0, CHX counter 45.5
Cc1ccccc1-n1c(SCC(=O)Nc2ccc(Cl)cc2Cl)nc(O)cc1=O	none (no result: Shiga inhibitor, LmPK inh, Giardia FBPA inh, CHX counter)
O=C(COc1ccccc1)n1nc(-c2ccc(Cl)cc2)nc1NCc1ccco1	Shiga inhibitor 26, CHX counter 48 (no result: Tb PYK inh)
COc1ccc([C@H]2C[C@H](O)[C@@H](n3cc(-c4ccc(F)cc4)nn3)CN2Cc2cccs2)cc1	none (no result: Sm TGR block, Shiga inhibitor, LmPK inh, Giardia FBPA inh, CHX counter)
COc1ccc(-c2[nH]n(-c3ccc([N+](=O)[O-])cc3)c(=O)c2C=NCCN2CCNCC2)cc1	LmPK inh 16µM, Giardia FBPA inh inconclusive (no result: Tb PYK inh)
CCOC(=O)C1(C)CCCN(C(=O)c2ccc(C)c(F)c2)C1 (stereo not drawn)	none (no result: Sm TGR block, Shiga inhibitor, LmPK inh, Giardia FBPA inh, CHX counter)
O=C(NCCc1ccccc1)c1cc2sccc2n1Cc1ccccc1	none (no result: Giardia FBPA inh)
COc1ccc(/C=N/Nc2ccccc2C(=O)O)cc1Cn1cc([N+](=O)[O-])cn1	Shiga inhibitor 56, CHX counter 46
OC1c2ccccc2N=C2CCCN21 (stereo not drawn)	none (no result: Sm TGR block, LmPK inh, Tb PYK inh)
COc1ccc(/C=C/C(=O)NC(=S)Nc2ccc(S(=O)(=O)Nc3ccc(OC)nn3)cc2)cc1	none
CCCOC(=O)c1cccc(Nc2nc(CCC)cc(=O)[nH]2)c1	none (no result: Shiga inhibitor, LmPK inh, Giardia FBPA inh, CHX counter)
